Laboratory results reported in PubChem BioAssay (NCI).
The panel holds about 83,000 compounds, 20% with a hit somewhere; the sample as a whole holds those more often.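 Single-dose data. Exposure time 48 hours. Values below 10 considered active.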 A number with no mark means an inactive call. Activity calls are given as the source filed them.

test system: MDA-MB-468 breast; assay: NCI-60 one-dose screen, 48 h (100 = growth as untreated, 0 = no growth, -100 = all killed); details: 10 µM unless noted

SMILES | growth
O=C(CCN1C(=O)/C(=C/c2ccccc2F)SC1=S)N1CCOCC1 | 24.7%
Oc1ccc(OCCOc2ccc(O)cc2)cc1 | 94.6%
COc1cc(/C=C2\C(=O)Nc3ccccc32)ccc1OCc1ccc(Cl)cc1 | 102%
O=C(Cc1ccccc1)Nc1nnc(NC2CCN(c3nnc(NC(=O)Cc4ccccc4)s3)CC2)s1 | 125%
O=C1c2c(Cl)c(Cl)c(Cl)c(Cl)c2C(=O)C2(Cl)CC=CCC12Cl (stereo not given) | -77.2% (active)
